Reference: PubChem BioAssay AID602304 (NMMLSC, 2012)
Measured potencies and affinities stand elsewhere. Active and inactive are the calls of the source. No rule for the calls is given here.

Test: vacuolar alkalinization by V-ATPase blockade – S. cerevisiae, BCECF dye, powder set 1, dose response (AID 602304)
Conditions: BCECF fluorescence; series mostly up to 100 µM

outcome, inactive:
CS(=O)(=O)c1cccc2sc(N3CCN(C(=O)c4ccc([N+](=O)[O-])o4)CC3)nc12
O=C(c1ccc([N+](=O)[O-])o1)N1CCN(c2nccs2)CC1
O=C(c1ccno1)N1CCN(c2nc3ccc(F)cc3s2)CC1
O=C(c1cccs1)N1CCN(c2nc3ccc(F)cc3s2)CC1
O=C(c1ccco1)N1CCN(c2nc3ccc(F)cc3s2)CC1
O=C(c1ccc([N+](=O)[O-])o1)N1CCN(c2ccccn2)CC1
O=C(C1CCCCC1)N1CCN(c2nc3ccc(F)cc3s2)CC1
Cc1cc(C(=O)N2CCN(c3nc4ccc(F)cc4s3)CC2)on1
O=C(c1cnccn1)N1CCN(c2nc3ccc(F)cc3s2)CC1
Cc1cc(C(=O)N2CCN(c3nc4ccc(F)cc4s3)CC2)nn1C
O=C(c1ccc(Cl)s1)N1CCN(c2nc3ccc(F)cc3s2)CC1
CS(=O)(=O)c1ccc2nc(N3CCN(C(=O)c4ccc([N+](=O)[O-])o4)CC3)sc2c1
O=C(Nc1ccccc1N1CCOCC1)c1ccc([N+](=O)[O-])o1
O=C(C1CC1)N1CCN(c2nc3ccc(F)cc3s2)CC1
Cc1cc(C(=O)N2CCN(c3nc4ccc(F)cc4s3)CC2)n(C)n1
O=C(c1ccc(Br)s1)N1CCN(c2nc3ccc(F)cc3s2)CC1
Cc1cc(C(=O)N2CCN(c3nc4ccc(F)cc4s3)CC2)no1
O=C(c1nc2ccccc2s1)N1CCN(c2nc3ccc(F)cc3s2)CC1
CC(C)(C)C(=O)N1CCN(c2nc3ccc(F)cc3s2)CC1
